Tests used:
Assay type in all cases: functional
[1] = biological target: Solute carrier family 2, facilitated glucose transporter member 1 (Homo sapiens) (UniProt P11166); assay: ST_JUDE_LEISH: Cytotoxicity at 2uM final concentration against transgenic Leishmania Mexicana promastigotes LmGLUT1 that are glucose transport deficient and complemented with the human glucose transporter GLUT1. Activity is measured by DNA content using SYBR green in vitro
[2] = biological target: Hexose transporter 1 (Plasmodium falciparum) (UniProt O97467); assay: ST_JUDE_LEISH: Cytotoxicity at 2uM final concentration against transgenic Leishmania Mexicana promastigotes LmPfHT that are glucose transport deficient and complemented with the Plasmodium falciparum hexose transporter. Activity is measured by DNA content using SYBR green in vitro
[3] = biological target: Glucose transporter (Leishmania mexicana) (UniProt O61059); assay: ST_JUDE_LEISH: Cytotoxicity at 2uM final concentration against transgenic Leishmania Mexicana promastigotes LmGT2 that are glucose transport deficient and complemented with the L. Mexicana glucose transporter 2. Activity is measured by DNA content using SYBR green in vitro

Solute carrier family 2, facilitated glucose transporter member 1 (Homo sapiens), sequence (P11166 whole entry): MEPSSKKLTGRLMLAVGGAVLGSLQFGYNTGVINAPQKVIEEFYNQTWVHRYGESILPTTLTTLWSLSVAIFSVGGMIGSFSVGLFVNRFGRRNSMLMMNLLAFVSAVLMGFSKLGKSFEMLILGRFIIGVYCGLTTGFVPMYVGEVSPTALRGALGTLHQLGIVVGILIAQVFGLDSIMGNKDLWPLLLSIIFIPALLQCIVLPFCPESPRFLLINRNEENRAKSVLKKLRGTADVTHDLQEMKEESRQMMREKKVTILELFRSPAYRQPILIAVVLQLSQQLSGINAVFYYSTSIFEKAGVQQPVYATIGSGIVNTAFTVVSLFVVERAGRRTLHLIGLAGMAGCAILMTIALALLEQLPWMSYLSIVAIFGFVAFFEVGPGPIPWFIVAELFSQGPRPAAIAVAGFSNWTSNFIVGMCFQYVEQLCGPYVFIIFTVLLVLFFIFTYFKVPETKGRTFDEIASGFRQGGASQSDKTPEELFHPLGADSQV

| Structure (SMILES) | inhibition [1] [%] | inhibition [2] [%] | inhibition [3] [%] |
| --- | --- | --- | --- |
| N=C(N)c1ccc(NC(=O)Cc2nc3cc(C(=N)N)ccc3[nH]2)cc1 | -0.77 | -0.09 | -0.08 |
| CCOc1ccccc1CNc1nccc(NCc2ccc(Cl)cc2Cl)n1 | 31.3 | 21.2 | 9.92 |
| Cc1ccc(CON2C(N)=NC(N)=NC23CCCCC3)c2ccccc12 | 3.13 | 2.42 | 4.18 |
